What all share (test): NCI-60 one-dose screen, 48 h (100 = growth as untreated, 0 = no growth, -100 = all killed)
Common to all, as to details: 10 µM unless noted

Assay [1] has as its system NCI-H23 lung.
Assay [2] deals with NCI-H226 lung.
The test system of assay [3] is NCI-H322M lung.
Assay [4] deals with HOP-62 NSCLC.
Assay [5] deals with NCI-H460 lung.
Assay [6] has as its system HOP-92 NSCLC.
For assay [7], the system named is NCI-H522 lung.
Assay [8] relates to A549/ATCC NSCLC.
Assay [9] has as its system 786-0 renal.
For assay [10], the system named is COLO 205 colon.
Assay [11] concerns DU-145 prostate.
Assay [12] deals with K-562 leukemia.
Assay [13] deals with MALME-3M melanoma.
Assay [14] deals with MDA-MB-231 breast.
Assay [15] relates to RXF 393 renal.
For assay [16], the system named is SF-268 CNS.
The test system of assay [17] is SF-295 CNS.
For assay [18], the system named is SF-539 CNS.
Assay [19] concerns UACC-257 melanoma.
In assay [20] the test system is M14 melanoma.

The structures appear in SMILES notation. Compounds without any hit were thinned out: in the full panel of roughly 83,000, 20% have a hit.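 Values shown are percent growth following 48 h exposure of cells in 96-well plates to a single concentration of compound; below 10 was considered active.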 A number with no mark means an inactive call. Activity calls are given as the source filed them.

Turning to `COC(=O)c1ccc([N+](=O)[O-])c(C)c1`, the growth was 107% in assay [1]; 102% in assay [2]; 93.2% in assay [3]; 98.5% in [4]; 105% in [5]; 90.4% in assay [6]. In addition, the growth is 107% in [7]; 107% in assay [8]; 103% in [9]; 111% in assay [10]; 113% in assay [11]; 134% in assay [12]. The growth in assay [13] is 96.9%; in assay [14], 117%; in assay [15] it was 105%; in assay [16] it was 105%; in assay [17] it was 109%; in assay [18], 96.2%. The growth was 101% in [19] and 94% in assay [20].

Regarding `CC1(C)CCC(C)(C)NC(=S)N1`, the growth in assay [1] is 100%; in assay [2], -99.8% (active); in [3] it was 109%; in assay [4], 94.9%; in [5], 115%; in assay [6], 107%. The growth in assay [7] is 94.8%; in assay [8] it was 108%; in assay [9], 105%; in [10], 103%; in assay [11], 107%; in [12], 103%. The growth is 97.3% in assay [13]; 111% in assay [14]; 112% in [15]; 105% in assay [16]; 102% in assay [17]; 105% in assay [18]. The figures for the growth in [19] and in assay [20] were 113% and 98.9%, respectively.

As for `c1ccc2c(NCCCN3CCN(CCCNc4c5ccccc5nc5ccccc45)CC3)c3ccccc3nc2c1`, the growth in [1] is -86.2% [100 µM] (active); in assay [2], -26.2% [100 µM] (active); in assay [3], -33.2% [100 µM] (active); in assay [4], -32.5% [100 µM] (active); in [5], -19.5% [100 µM] (active); in assay [6] it was -26.4% [100 µM] (active). The growth in [7] is -72.1% [100 µM] (active); in assay [8], -24.8% [100 µM] (active); in [9], -28.5% [100 µM] (active); in assay [10], -52.6% [100 µM] (active); in [11] it was -63.4% [100 µM] (active); in [12] it was -10.1% [100 µM] (active). Further, the growth in [13] was -69.7% [100 µM] (active); in assay [14] it was -40.3% [100 µM] (active); in assay [15], -90.3% [100 µM] (active); in [16], -34.9% [100 µM] (active); in [17], -48.1% [100 µM] (active); in [18] it was -79.2% [100 µM] (active). Besides, the growth in [19] was -36.4% [100 µM] (active); in assay [20], -81% [100 µM] (active).

For the compound `O=S(=O)(O)c1cccc2cccnc12`, the growth in assay [1] is 100%; in assay [2] it was 107%; in [3], 122%; in assay [4], 101%; in assay [5] it was 112%; in assay [6], 102%. For the same compound, the growth in assay [7] is 97.4%; in [8], 106%; in assay [9] it was 105%; in [10] it was 127%; in [11], 120%; in [12], 107%. Further, the growth in [13] is 112%; in assay [14], 120%; in assay [15] it was 124%; in assay [16], 95.1%; in [17], 109%; in assay [18], 109%. Besides, the values for the growth in [19] and in [20] were 103% and 106%, respectively.

For the compound `O=C(O)CCCCCNC(=O)OCc1ccccc1`, the growth in assay [1] is 102%; in assay [2], 105%; in [3], 95.1%; in assay [4] it was 101%; in assay [5], 101%; in assay [6], 92.3%. In addition, the growth is 107% in assay [7]; 100% in [8]; 102% in assay [9]; 99% in [10]; 98% in assay [11]; 124% in assay [12]. For the same compound, the growth in [13] was 97.2%; in [14], 102%; in assay [15], 119%; in [16] it was 100%; in assay [17], 99.8%; in assay [18], 97.5%. The values for the growth in assay [19] and in assay [20] were 112% and 92.7%, respectively.

With `C=C(OC(C)=O)c1ccccc1`, the growth in [1] is 97.1%; in [2] it was 107%; in assay [3] it was 113%; in [4] it was 85.5%; in assay [5], 102%; in assay [6] it was 87.5%. For the same compound, the growth in assay [7] is 88.5%; in [8], 86.7%; in assay [9], 104%; in [10] it was 109%; in assay [11] it was 113%; in assay [12], 83%. The growth in [13] was 108%; in [14] it was 103%; in assay [15], 113%; in assay [16], 102%; in [17] it was 105%; in assay [18] it was 108%. Besides, the growth was 83.7% in assay [19] and 97.3% in assay [20].

Regarding `COC(=O)C1(CC(C)=O)NC(=S)NC(=O)C1C#N` (stereo not given), the growth in assay [1] was 99.5%; in assay [2], 108%; in [3] it was 108%; in [4], 104%; in assay [5], 134%; in assay [6], 102%. Also, the growth in assay [7] was 98.6%; in [8], 106%; in assay [9], 105%; in assay [10], 117%; in assay [11], 125%; in assay [12], 104%. For the same compound, the growth in assay [13] was 103%; in [14], 104%; in assay [15] it was 107%; in assay [16], 117%; in [17], 96.8%; in assay [18], 103%. In addition, the growth in assay [19] was 118%; in [20] it was 110%.

As for `Oc1cc2ccccc2c(-c2c(O)c(O)cc3ccccc23)c1O`, the growth in [1] was 41.5%; in [2] it was 39.6%; in assay [3], 47.9%; in [4], 42.3%; in assay [5], 9.65% (active); in assay [6], -22.5% (active). The growth is 1.24% (active) in [7]; 36.1% in [8]; 50% in assay [9]; 58.1% in [10]; 47.3% in assay [11]; 43.8% in [12]. Besides, the growth was 75.4% in assay [13]; 75.1% in assay [14]; 72.7% in assay [15]; 37.9% in [16]; -48% (active) in assay [17]; 21.4% in assay [18]. In addition, the growth in assay [19] is 56.1%; in assay [20], 25%.

In the case of `C=CC(C)(C)n1cc(C2=C(O)C(=O)C(c3cn(C(C)(C)C=C)c4ccccc34)=C(O)C2=O)c2ccccc21`, the growth was 80.7% in assay [1]; 89.9% in [2]; 89% in assay [3]; 73.1% in [4]; 89.5% in assay [5]; 60.9% in assay [6]. Further, the growth is 98.2% in assay [7]; 89.4% in [8]; 87.8% in assay [9]; 96.6% in [10]; 92.9% in [11]; 79.5% in assay [12]. The growth in assay [13] was 90.6%; in [14], 92.6%; in assay [15], 93.2%; in assay [16], 74.7%; in assay [17] it was 83.5%; in [18], 76.6%. The growth is 94% in assay [19] and 69.9% in assay [20].
